Compound activity (PubChem BioAssay)
This is a sample that favours compounds with a hit; in the whole collection about 12% have one here.
Pf growth 96h: inhibits malaria parasite growth, 96 h | P. falciparum luciferase reporter growth, 96 h | Potency, µM (doses to about 28.7 µM), without a hit: top-dose activity change, negative = inhibition, actives largely listed as inhibitors | hit rate 6.9% among 320,000 | AID 504834; further: on the % scale 0 is the no-effect control and ±100 the full control effect
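Readout is luminescence from an integrated firefly luciferase in P. falciparum. Red cells, 2% hematocrit and 0.05% parasitemia final, were cultured with compound through two parasite generations (96 hours) at 37 C, 5% CO2.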
Sm TGR block: S. mansoni TGR enzyme inhibition; Potency, µM (doses to about 114 µM), inactives show top-dose activity change, negative = inhibition, hits mostly inhibitors; hit rate 3% among 360,000; purified TGR, DTNB reduction, TNB absorbance 405 nm; further: on the % scale 0 is the no-effect control and ±100 the full control effect; nearly all actives have a fitted effect of over 60% in size
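Kinetic colorimetric format: TGR-catalysed, NADPH-driven DTNB reduction monitored via TNB absorbance. Enzyme dispensed at 20 nM; compound exposure 15 min at room temperature before reaction start.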
SARS PLP yeast: SARS-CoV PLP inhibition in yeast | S. cerevisiae expressing SARS-CoV PLpro, growth rescue | Potency, µM (titrated, usually from 32.9 µM), without a hit: at the highest dose activity, positive = growth rescue, most hits filed as activators | hit rate 0.19% among 330,000 | AID 485353; calls by dose curve; further: 0% is about no effect; nearly all actives have a fitted effect of over 55% in size
Pf growth 48h: inhibits P. falciparum growth in the first generation, 48 h | P. falciparum luciferase growth in erythrocytes, 48 h | Potency, µM (titrated, usually from 28.7 µM), for the others: at the highest dose activity change, negative = inhibition, actives largely listed as inhibitors | hit rate 5.9% among 310,000; further: on the % scale 0 is the no-effect control and ±100 the full control effect
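Erythrocytes infected with P. falciparum carrying an integrated firefly luciferase reporter (2% hematocrit, 0.1% parasitemia final) were exposed to compounds in RPMI 1640 with 0.5% Albumax at 37 C, 5% CO2. Growth inhibition was scored as reduced luminescence.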
* hit, by the source's call; ? = inconclusive; · = no result given; ! = repeats disagree. Unless noted, the call rests on the fitted dose curve; in most records, active means well fitted curve in the direction sought with a large enough effect; inconclusive means small, poorly fitted or top-dose-only effect, or another doubt; inactive means no such curve, though single readings can be large; an effect the other way counts as inactive or inconclusive. Potency means the concentration at half of the fitted maximal effect.

SMILES | Pf growth 96h | Sm TGR block | SARS PLP yeast | Pf growth 48h
Clc1ccc(C(Cn2ccnc2)OCc2csc3c(Cl)cccc23)c(Cl)c1 (stereo unspecified) | 2.62µM* | 20.6% | · | 1.04µM*
COc1ccc(NC(=O)C(=O)Nc2ccc3nc4n(c(=O)c3c2)CCCCC4)c(OC)c1 | · | 0.9% | · | ·
CC(=O)c1ccc(S(=O)(=O)N2CCN(C(=O)CSC(=S)N3CCCC3)CC2)cc1 | ? | -5.6% | -5.0% | ?
COc1ccc(/C=N/NC(=O)c2ccco2)cc1Cn1nc(C)cc1C | -13.3% | 50.1µM* | 5.3% | 13.0%
Cc1cccc(NC(=O)c2cnc3ccccn3c2=O)c1 | 11.7µM* | -6.3% | -0.9% | 188.1%
COC(=O)c1ccc(OCC(O)CN2CCN(C(=O)c3ccco3)CC2)cc1 (stereo unspecified) | -11.6% | -13.0% | 1.0% | ?
CCOC(=O)c1c(-c2ccsc2)csc1N | -3.8% | 46.5% | -1.3% | 2.94µM*
Cc1ccc(S(=O)(=O)NCC2CCC(C(=O)NCCc3ccccc3)CC2)cc1 (stereo unspecified) | · | 6.7% | · | ·
COC(=O)c1ccc(C2SCC(=O)N2Cc2ccccc2)cc1 (stereo unspecified) | 4.3% | -7.9% | -3.9% | -21.2%
CCCN(CC#CCOc1ccc(OC)cc1)CCC | 67.4% | 12.6µM* | 0.2% | -1.8%
CCOc1ccc(NC(=O)c2cc3sc(Cl)cc3n2CC)cc1 | · | 2.2% | · | ·
COc1cc(/C=C/C(=O)Nc2ccc3nc4n(c(=O)c3c2)CCCC4)cc(OC)c1OC | -18.1% | 0.4% | -2.8% | ?
CCCCOCCCn1c(N)c(C(=O)OC(C)COC)c2nc3ccccc3nc21 (stereo unspecified) | ? | 0.6% | 7.6% | 4.65µM*
Cc1ccc(C)n1-c1ccc(N2CCOCC2)c(Br)c1 | 14.7µM* | ? | ? | ·
COc1ccccc1N(C)S(=O)(=O)c1ccc(Cl)c(C(=O)NCC2(N(C)C)CCCCC2)c1 | 9.28µM* | 2.2% | 1.0% | ?
CCCCCc1ccc(-c2cn(CC3CCCCC3)nn2)cc1 | 11.7µM* | 6.1% | -0.5% | 78.8%
CCC(C)NC(=O)c1c(N)n(CC2CCCO2)c2nc3ccccc3nc12 (stereo unspecified) | 13.1µM* | -11.1% | -16.3% | 11.7µM*
Cc1ccc(-c2cn(-c3cccc(Cl)c3)c(S(=O)(=O)CC(=O)Nc3cccc(C)c3)n2)cc1 | · | 5.4% | · | ·
CCCNC(=O)OC[C@H]1O[C@H](CCO/N=C/c2ccc(C(=O)N3[C@H](c4ccc(C)cc4)[C@@H](C)CC[C@H]3C(=O)OC)cc2)C=C[C@@H]1Oc1ccc(OC)cc1 | 2.08µM* | -5.5% | 6.7% | ?
CCCCCCCOC(=O)C1=C(C)Nc2ncnn2C1c1cccs1 (stereo unspecified) | 38.6% | 5.0% | 0.0% | 10.4µM*
CC1=C(C(N)=O)C(c2ccc(C)cc2)n2nc(SCc3ccccc3)nc2N1 (stereo unspecified) | · | -16.4% | · | ·
NC1=NC(=O)/C(=C\c2ccco2)S1 | 51.6% | 3.16µM* | 0.8% | 0.2%
Cc1c(Cc2ccccc2)c(=O)oc2cc(OCC(=O)c3ccccc3)ccc12 | -28.0% | 0.2% | 19.6% | 10.3%
COc1cc(-n2c(=S)[nH]c3ccccc3c2=O)c(Cl)cc1Cl | 13.1% | 11.3% | -9.3% | 8.9%
O=C(O)c1ccc(/C=C/c2nc3ccccc3c(=O)n2-c2ccc(Br)cc2)cc1 | 13.1µM* | 6.3% | 0.1% | ?
SMILES | Pf growth 96h | Sm TGR block | SARS PLP yeast | Pf growth 48h
CCc1ccc(-n2nc(C)c3c(C(=O)N4CCN(c5ccccc5)CC4)cc(C)nc32)cc1 | · | 9.3% | · | ·
COCCCN(CC(=O)Nc1ccc(F)cc1)S(=O)(=O)c1cccs1 | · | · | 0.6% | ·
NC(=O)COc1ccccc1C1=NO[C@@](CC(=O)O)(C(=O)Nc2ccc3c(c2)OCCO3)C1 | 4.7% | 17.8µM* | 0.9% | ·
Cc1oncc1C(=O)Nc1ccc2ccccc2c1 | 57.4% | -4.0% | -6.8% | 8.9%
CC(Oc1ccccc1)C(=O)Nc1ccccc1C(=O)OCc1cc(=O)n2nc(C3CC3)sc2n1 (stereo unspecified) | · | -5.0% | · | ·
Cc1ccnc(NS(=O)(=O)c2ccc(NC(=O)c3cc(=O)c4ccc(C)c(C)c4o3)cc2)n1 | · | 2.8% | · | ·
CC(C)(C)c1cc(NC(=O)Nc2ccccc2OC(F)(F)F)no1 | ? | 10.2% | 6.1% | 11.7µM*
COc1ccc(N2CCOCC2)c(NC(=O)c2cccnc2)c1 | -19.2% | 6.9% | 0.1% | ?
CCCCC(=O)NC(c1cccc([N+](=O)[O-])c1)c1c(OC(C)=O)ccc2ccccc12 (stereo unspecified) | 46.1% | -17.6% | -8.6% | 0.828µM*
c1ccc(-c2nnsc2-c2ncc[nH]2)cc1 | 4.3% | 3.4% | 0.8% | 21.3%
COc1ccc(OC)c(C(=O)/C=C/c2cccnc2)c1 | 7.38µM* | ? | -38.6% | ?
COc1ccc(O)c(/C=N/NC(=S)Nc2cccnc2)c1 | 0.522µM* | 0.1% | 22.4% | ?
O=C(/C=C/c1ccc([N+](=O)[O-])cc1)OCC(=O)N1CCCC1 | · | · | -1.3% | ·
CCOC(=O)c1sc2c(c1C)C(c1cccs1)C1=C(CCCC1=O)N2 (stereo unspecified) | 11.7µM* | 5.5% | 6.7% | ?
O=C(O)CCC(=O)Nc1ccc(-n2ccc(C(F)(F)F)n2)cc1 | 58.3% | -11.1% | -0.5% | 1.65µM*
CCc1nnc(NC(=O)c2oc3ccccc3c2COC(C)C)s1 | · | · | -1.1% | ·
CC(=O)c1ccc2c(c1)C1C=CCC1C(c1cc3c(cc1Br)OCO3)N2 (stereo unspecified) | ? | -29.9% | 2.8% | ?
O=C(CN1C(=O)NC2(CCOc3ccccc32)C1=O)c1ccc[nH]1 (stereo unspecified) | 17.3% | 1.6% | -9.2% | 1.4%
Cc1c(CBr)[n+](=O)c2c(n1[O-])C(Br)CCC2Br (stereo unspecified) | 1.7% | 3.98µM* | 0.3% | -1.2%
COc1cc(S(=O)(=O)Nc2ccccc2)ccc1N=Cc1c(C)[nH]n(-c2ccc(C)cc2)c1=O | 23.8% | 1.8% | -12.1% | -18.7%
Oc1c(C(c2ccccc2)N2CCc3ccccc3C2)sc2ncnn12 (stereo unspecified) | ? | -6.4% | -4.9% | ?
CCN(CC)CCCNc1nc2cc(OC)c(OC)cc2c2nc(-c3cccnc3)nn12 | · | 16.4% | -1.9% | 4.15µM*
CCOc1ccc(C2NC(=O)NC(C)=C2C(=O)OCc2ccccc2)cc1 (stereo unspecified) | 7.4% | -4.6% | -3.2% | -17.0%
CC[C@H](C)[C@@H](C(=O)NCCCCCCCCCCC(=O)N1CCN(C(=O)OC(C)(C)C)CC1)n1cc(CCCCCNC(=O)OC(C)(C)C)nn1 | 1.04µM* | -0.8% | -2.5% | 1.47µM*
Cc1cc(OCC(=O)N2C[C@H]3C[C@@H](C2)c2cccc(=O)n2C3)c2c(C)c(C)c(=O)oc2c1 | -10.8% | -18.7% | -4.4% | 1.2%
CC[C@]12c3[nH]c4ccccc4c3CCN1C(=O)C(CC(=O)NCCCn1ccnc1)C[C@@H]2C(=O)N1CCN(C(=O)c2ccco2)CC1 (stereo partly specified) | · | · | -4.9% | ·
COc1ccc(/C=N/NC(=O)c2ccncc2)cc1Cn1nc([N+](=O)[O-])c(Br)c1C | 4.15µM* | 1.7% | 1.5% | ?
Cc1cccc(OCCCC(=O)Nc2ccc(S(=O)(=O)Nc3onc(C)c3C)cc2)c1C | -10.0% | -2.9% | -3.1% | -12.3%
